MARV entry inh: Marburg virus entry inhibition. Marburg virus pseudotyped entry inhibition, cell reporter. Potency, µM (top dose mostly 37.8 µM), inactives show top-dose activity change, negative = inhibition, usual class: inhibitors. hit rate 1.8% among 300,000; calls by dose curve; tested in HEK293 cells; also: potency is read from the fitted curve at half-maximal effect
LASV entry inh: Lassa virus entry inhibition. Potency, µM (doses to about 37.9 µM), for inactives: top-dose activity change, negative = inhibition, hits mostly inhibitors. hit rate 1.2% among 300,000. Lassa virus pseudotype entry inhibition, cell reporter; calls by dose curve; tested in HEK293 cells; also: potency is read from the fitted curve at half-maximal effect; nearly all actives have a fitted effect of over 50% in size
Vaccinia Venus: inhibitors of vaccinia virus (Venus reporter); hit rate 0.46% among 330,000; Potency, µM (doses to about 36.5 µM), for inactives: top-dose activity change, negative = inhibition, hits mostly inhibitors; Vaccinia virus Venus reporter expression, fluorescence; calls by dose curve; tested in A549 cells; also: potency is read from the fitted curve at half-maximal effect; nearly all actives have a fitted effect of over 30% in size
HCMV antiviral: human cytomegalovirus inhibition | HFF cells, HCMV-luciferase reporter, 72 h; stronger effect = lower value | activity change, negative = inhibition, % at 57.5 µM | hit rate 4.5% among 410,000 | AID 1259415; in the data active = activity change below about -60%; inconclusive = no clear call, values can overlap the other calls; inactive = above about -39%
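After 16 h attachment at 37C, HFF cells received test compound and HCMV-luciferase (1 PFU/cell); reporter luminescence read 72 h later, data normalized against buffer-only and known inhibitor Salinomycin.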
HCV inhibitor: inhibitors of hepatitis C virus infection; Huh7.5.1 HCVcc-Cre infection, luciferase reporter, 44 h; Potency, µM (titrated, usually from 41.8 µM), without a hit: top-dose activity change, negative = inhibition, hits mostly inhibitors; hit rate 3.4% among 340,000; active = well fitted inhibition curve with a large enough effect; inconclusive = small, poorly fitted or top-dose-only effect, or another doubt; inactive = no such curve, though single readings can be large or run the other way; also: potency is read from the fitted curve at half-maximal effect
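After 44 h co-culture of compound, cells and HCVcc-Cre (~0.5 moi), substrate is added for 15 min at room temperature and luciferase measured over 15 sec. Cells were seeded at 1,000/well and pre-cultured 4 h.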
Vaccinia mCherry: inhibitors of vaccinia virus infection (mCherry reporter signal) | Potency, µM (highest dose often 36.5 µM), for inactives: at the highest dose activity change, negative = inhibition, hits mostly inhibitors | hit rate 0.63% among 310,000 | Vaccinia virus mCherry reporter infection, fluorescence | AID 720579; calls by dose curve; tested in A549 cells; also: potency is read from the fitted curve at half-maximal effect; nearly all actives have a fitted effect of over 35% in size
Starred values were filed as active, the others as inactive; i = inactive; ? = inconclusive; . = no result shown; ! = not confirmed by another sample; [ ] = dose if it differs, or a comment. A selection: hits, their analogues and other compounds. The true share with any hit is near 7.8%. % is scaled to controls: 0 for no effect and ±100 for the full control effect.

SMILES	MARV entry inh	LASV entry inh	Vaccinia Venus	HCMV antiviral	HCV inhibitor	Vaccinia mCherry
O=C(CSc1nnc2ccc3ccccc3n12)Nc1ccccc1Cl	4%[46.1 µM]	11%[46.1 µM]	-11%	-22	.	-14%
CC(C)(C)S(=O)N1Cc2cc(C(=O)NCC(F)(F)F)nc(-c3cccc(-c4cccc(F)c4)c3)c2[C@@H]1CCO (stereo not given in full)	.	.	?	-77*	.	?
CC(=O)N/C(N)=N/c1nc2cc([N+](=O)[O-])ccc2o1	?	?	-22%	-66*	1%	-1%
O=C(CSc1nc2c([nH]c3ccccc32)c(=O)n1-c1ccccc1)Nc1ccccc1F	.	4%[46.1 µM]	-7%	31	.	-3%
CC(=O)O[C@H]1[C@@H](O)[C@H](O)[C@H](Oc2c(O)c(C)c3c4c2[C@@H](C)CC[C@@H]4[C@@H](C)C[C@@H]3C=C(C)C)O[C@H]1C	.	.	.	-6	.	.
S=c1[nH]nc(-c2ccncc2)n1/N=C/C(Cl)=C\c1ccccc1	.	.	.	-87*	-13%	.
C[C@H]1C[C@@H](C)O[C@@]2(C1)C(=O)N(Cc1ccc(F)cc1)c1ccccc12	28%[14.2 µM]	.	.	.	.	.
CC1=CC(C)(C)NC(=S)N1c1ccc2ccccc2c1	-34%[46.1 µM]	-9%[46.1 µM]	-7%	?	?	-24%
CC#C[C@]1(O)CC[C@H]2[C@@H]3CCC4=CC(=O)CCC4=C3[C@@H](c3ccc(N(C)C)cc3)C[C@@]21C	10µM*!	8.2µM*!	-14%	114	35µM*!	-6%
CC1(C)C[C@@H](O)[C@]2(C)CC[C@]3(C)C(=CCC4[C@@]5(C)CC[C@H](O)[C@](C)(CO)C5CC[C@]43C)[C@@H]2C1 (stereo not given in full)	.	.	4%	4	24%	0%
Cc1cc(F)ccc1NC(=O)CCn1nc(C)c(S(=O)(=O)N2CCCCC2)c1C	.	?	-10%	?	.	-12%
Cc1ccc(/C=C/c2nc3ccccc3n2S(=O)(=O)c2ccc(Br)cc2)cc1	.	?	-19%	-89*	.	-17%
COc1ccc(Nc2nc(N3CCOCC3)nc(N3CCOCC3)n2)c(OC)c1	.	.	.	2	?	.
O=[N+]([O-])c1ccc(N2CCN(S(=O)(=O)c3ccccc3)CC2)cc1NCc1cccnc1	?	?	18µM*	11	19%	.
CCN(CC)S(=O)(=O)c1ccc(NC(=O)CCc2c(C)nc3cc(-c4ccc(Cl)cc4)nn3c2C)cc1	?	?	-28%	-76*	.	-2%
CN(Cc1ccccc1)C(=O)COC(=O)c1ccccc1NS(=O)(=O)c1cccc(N)c1	-6%	-7%	-6%	30	-2%	-21%
Cc1cnccc1/C=C/c1ccc(N)cc1	.	.	13%	.	.	-13%
COCc1ccc(CN2CCOc3ccc(C4=CCCCC4)cc3C2)o1	.	.	1%	.	.	-7%
Cc1ccc(/C=N/n2c(C)nc3ccccc3c2=O)o1	.	.	.	15	30%	.
CCc1ccc(N2NC(=O)/C(=C/C=C/c3ccco3)C2=O)cc1	-18%	-25%	1%	6	7%	-15%
Cc1cc(NC(=O)COC(=O)c2cccc(O)c2)no1	.	.	14%	-65*	13%	i
COc1cc(Nc2ccccn2)cc(C(=O)Nc2cccc(C(F)(F)F)c2)c1	.	.	?	-69*!	?	?
COc1ccccc1C(CNC(=O)CNC(=O)c1cccc(Cl)c1)N1CCCC1 (stereo not given)	7.1µM*	3%	-12%	4	6%	-10%
Cc1csc(N=Nc2ccc(N(C)C)cc2)[n+]1[O-]	.	.	-14%	?	.	i
CCC(=O)N1CCN(c2ccccc2NC(=O)COc2cc(C)ccc2C(C)C)CC1	?	?	-25%	62	10µM*	-4%
SMILES	MARV entry inh	LASV entry inh	Vaccinia Venus	HCMV antiviral	HCV inhibitor	Vaccinia mCherry
CCOC(=O)c1ccc(NC(=O)Nc2ccc(Cl)cn2)cc1	12%[46.1 µM]	-2%	-13%	-2	19%	i
COc1cc(Nc2nc(SCC(=O)c3ccc(Br)cc3)nc3ccccc23)cc(OC)c1	.	-22%[46.1 µM]	?	-62*	.	?
O=C(Nc1ccc(OCC(F)(F)C(F)F)cc1)c1ccncc1	-28%[46.1 µM]	?	-15%	-63*	?	i
Cc1ccc(OC(=O)CN2C(=O)c3ccccc3C2=O)cc1C	20%[46.1 µM]	24%[46.1 µM]	-13%	-61*	5%	i
CC(C)(C)C1CCc2nc(NC(=O)Cc3ccccc3)sc2C1 (stereo not given)	?	11%[46.1 µM]	-19%	56	.	i
CN1CCN(C(=O)CCN2C(=O)/C(=C/c3ccccc3Cl)SC2=S)CC1	?	-30%[46.1 µM]	56%	-85*	?	0%
COc1cc(C(C(=O)NC(C)(C)C)N(Cc2ccccc2)C(=O)c2cnccn2)cc(OC)c1OC (stereo not given)	0%	-22%	-2%	-14	23%	-16%
COc1ccccc1C1NC(=O)NC(C)=C1C(=O)OCc1ccccc1 (stereo not given)	?	?	-15%	6	-28%	-16%
O=C(Nc1ccc(CN2CCOCC2)cc1)c1ccc(Cl)cc1	.	.	.	?	1%	.
Cc1cc2nccc(-c3ccc(Cl)cc3Cl)n2n1	.	.	.	-70*	?	.
CCOC(=O)c1cnc(Nc2nc3ccccc3o2)nc1CSC(=S)N(CC)CC	1%	?	?	-64*	21%	?
CSc1ccc(CNC(=O)c2ccc(NC(=O)c3nsc4ccccc34)cc2)cc1	.	6%[46.1 µM]	-5%[7.34 µM]	-96*	.	-8%[7.34 µM]
COc1ccc(-c2nnc(SC(C)C(=O)O)o2)cc1 (stereo not given)	6%[46.1 µM]	-29%[46.1 µM]	12%	10	.	3%
NC(c1ccccc1)c1csc(Nc2cc(Oc3ccccc3)ncn2)n1 (stereo not given)	.	.	-21%	58	.	-24%
COc1cc(-c2nc(-c3cccc(C(F)(F)F)c3)no2)cc(OC)c1OC	?	-18%	-12%	-13	?	-12%
Brc1ccc(C[n+]2ccccc2)cc1	.	.	-19%	-3	7.9µM*	-16%
O=C1CC(=O)N(C2CCCCC2)C(=O)N1c1ccccc1S(=O)(=O)Oc1ccccc1	.	.	3%	-1	.	i
COc1ccc(CN(C)CC2CCCN(CCc3ccc(Cl)cc3)C2)cc1OC (stereo not given)	2.2µM*	?	-13%	43	10µM*	-15%
CN1C(C(=O)c2ccccc2)=C(OC(=O)c2ccc(Br)cc2)c2ccccc2S1(=O)=O	-9%[46.1 µM]	14%[46.1 µM]	-9%	-14	.	-24%
COc1ccc(-c2nc3sc(CCNC(=O)c4ccco4)c(C)n3n2)cc1	.	-4%[46.1 µM]	-9%	84	.	i
COc1ccc2c(c1)[C@@H](NCc1ccccn1)[C@H](C)[C@@H](c1ccccc1)N2C(=O)NC(C)C	.	.	.	19	.	.
COc1cc2c(cc1OC)C(c1ccc(-c3ccc(Cl)cc3Cl)o1)=NCC2	6.3µM*	14µM*	-29%	?	11µM*	?
COc1cccc([C@H]2Oc3ccc(OC)cc3C(=NOC[C@@H](O)COCc3ccco3)[C@H]2O)c1	14%[14.2 µM]	.	.	.	.	.
COc1cc(NC(=O)c2cc3ccccc3cc2OC)ccc1NC(=O)c1cccs1	.	.	.	.	3.2µM*	.
Cc1cc(OCCn2cc(/C(N)=N/O)c3ccccc32)ccc1Cl	?	24%	?	3	7.1µM*	?
CCCNC(=O)c1ccc2c(c1)N=C(CCC)c1ccccc1S2	?	-17%[46.1 µM]	?	-86*	.	?
Cc1nc2ccccc2c2c1CC(C(C)(Cl)Br)O2 (stereo not given)	.	.	.	-92*	3.2µM*	.
